# Shown are actives, neighbours in structure and some others; about 1.1% of the full set was active somewhere.
# SRC2 inh = human SRC2 (NCOA2) inhibition | Q15596 | HEK293 GAL4-SRC2 luciferase reporter, luminescence | inhibition, % at 9 µM | 370,000 tested, 0.17% active | AID 651957;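 active = inhibition above the mean inhibition of all tested compounds plus 3 SD, set per campaign, cut at about 52% in these data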
# COUP-TFII inh = NR2F2 (human) inhibition, primary screen; inhibition, % at 8.6 µM; HEK293T NGFI-A luciferase reporter, luminescence; P24468; AID 686940; 370,000 tested, 0.7% active;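 active = inhibition above a per-plate cutoff, mean inhibition of test wells between control levels plus 3 SD, cut at about 38% in these data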;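 note: cells cotransfected with COUP-TFII expression vector driving the NGFI-A reporter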
# NCOA1 inh = inhibits human SRC1 coactivator; Q15788; HEK293 GAL4-SRC1 luciferase reporter, luminescence; inhibition, % at 3.6 µM; 360,000 tested, 0.12% active;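 active = inhibition above the campaign mean plus 3 SD, with each screening campaign given its own cutoff, cut at about 60% in these data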
# SRC3 inh = inhibits human SRC3 coactivator; Q9Y6Q9; HEK293 GAL4-SRC3 luciferase reporter, luminescence; inhibition, % at 3.6 µM; 360,000 tested, 0.17% active; AID 588352;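 active = inhibition above a per-campaign cutoff, the mean of all compounds plus 3 SD, cut at about 60% in these data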;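 note: higher means less SRC3-driven luciferase light from the GAL4 reporter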
# GalR3 antagonist = blocks the human galanin receptor 3; HEK293 GalR3-CNG cAMP membrane potential fluorescence; galR3 body fused to GalR1 C-terminus; inhibition, % at 3 µM; 360,000 tested, 0.44% active; O60755; AID 651719;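 active = inhibition above the screen-wide average plus 3 SD, cut at about 13% in these data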;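 note: forskolin and galanin both at EC90 stimulate the cells; cAMP rise reported by CNG channel membrane potential dye signal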
# Target sequence (O60755 1-299 limits assumed): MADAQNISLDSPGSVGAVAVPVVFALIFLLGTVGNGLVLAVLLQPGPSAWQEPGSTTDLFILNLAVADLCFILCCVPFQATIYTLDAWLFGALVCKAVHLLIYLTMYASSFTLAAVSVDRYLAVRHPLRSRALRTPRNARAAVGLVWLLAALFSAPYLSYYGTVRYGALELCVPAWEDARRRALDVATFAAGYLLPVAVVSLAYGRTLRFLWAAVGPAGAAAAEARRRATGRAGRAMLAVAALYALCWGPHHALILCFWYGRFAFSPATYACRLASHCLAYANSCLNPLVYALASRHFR
# NR5A2 inv ag = inverse agonists of human LRH-1 (NR5A2). HEK293T StAR-luciferase reporter, LRH-1 transfected, 24 h. O00482. inhibition, % at 3.6 µM. AID 602396. 360,000 tested, 0.13% active;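 active = inhibition above the mean inhibition of all tested compounds plus 3 SD, cut at about 73% in these data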
# VP16 Luc counter = inhibits VP16 reporter, flagging COUP-TFII antagonist hits; shares compounds with COUP-TFII inh; HEK293 Gal4-VP16 luciferase reporter, luminescence; inhibition, % at 8.5 µM; 2,500 tested, 25% active; in the data active = inhibition above about 13%
# COUP-TFII conf = confirmation of human COUP-TFII (NR2F2) inhibitors; shares compounds with COUP-TFII inh; HEK293 NGFI-A luciferase reporter, luminescence; inhibition, % at 8.5 µM; 2,500 tested, 45% active; AID 687008;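 active = mean inhibition over three repeats above a set limit taken from the earlier primary screen, cut at about 38% in these data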
# Numbers stand for hits; i = inactive; nt = no result given; ! = not active in a repeat.
SMILES,SRC2 inh,COUP-TFII inh,NCOA1 inh,SRC3 inh,GalR3 antagonist,NR5A2 inv ag,VP16 Luc counter,COUP-TFII conf
CCOc1ncccc1C(=O)Nc1ccc(S(=O)(=O)NC2=NCCCCC2)cc1,i,i,i,i,i,i,nt,nt
O=C(Cc1ccccc1)NC1CCCc2c1cnn2-c1ccc(F)cc1F (stereo not drawn),nt,i,nt,nt,nt,nt,nt,nt
Cc1ccc(-c2nn3c(C)nnc3s2)cc1NC(=O)c1ccc(-c2cccc(Cl)c2)o1,i,56.0!,i,i,i,i,i,i
CCOc1ccc(-c2noc(CCC(=O)O)n2)cc1,73,82,i,i,i,i,66,57
Cc1ccc(-c2csc(=Nc3cccnc3)n2CCCn2ccnc2)cc1C,62,55,63,i,i,i,18,45
Cc1cc(C(F)(F)F)n(-c2nc(C(=O)O)cs2)n1,i,i,i,i,i,i,nt,nt
Cc1nn(C)c(C)c1CNC(=O)c1nn2c(c1Cl)NC(c1cccs1)CC2C(F)(F)F (stereo not drawn),i,40,i,i,i,i,i,i
CCCNC(=O)c1cc(S(=O)(=O)N2CCc3ccccc32)cn1C,i,44,i,i,nt,i,i,i
COc1ccc(C(=O)Nc2ccc(N3CCCCCC3)cc2)cc1S(=O)(=O)N1CCOCC1,i,48.9,i,i,i,i,i,i
CC(C)(C)c1ccc(C(=O)NCCOc2ccccc2F)cc1,i,53,i,i,i,i,i,46
CCCC1CCC2(CC1)CCC2OC(=S)Nc1ccc(I)cc1 (stereo not drawn),nt,i,nt,nt,nt,nt,nt,nt
FC(F)(F)c1ccncc1-c1nnnn1-c1ccc(Cl)cc1,i,i,i,i,i,i,nt,nt
Cc1ccc(OCc2nnc(SCc3nc4ccccc4[nH]3)n2Cc2ccco2)cc1,i,42,i,i,i,i,i,i
Cc1cc(N2CCN(C/C=C/c3ccccc3)CC2)n2ncnc2n1,i,40,i,i,i,i,i,i
CCCCCN1CCCCC(NC(=O)CSc2ccccc2)C1=O (stereo not drawn),i,i,nt,nt,nt,nt,nt,nt
Cc1c(CCC(=O)N2CCC(C(=O)O)(c3ccccc3)CC2)c(=O)oc2cc3oc4c(c3cc12)CCCC4,58,53,i,i,i,i,37,i
Cc1cc(C)n(-c2ccc(C(=O)Nc3ccc(C)c(S(=O)(=O)N4CCOCC4)c3)cc2)n1,i,50.6,i,i,i,i,i,i
CS(=O)(=O)N1CCN(c2ccccc2NC(=O)c2ccc3ccccc3c2)CC1,i,i,i,i,i,i,nt,nt
Cc1ccc(-n2c(-c3ccc(Br)cc3)c[n+]3c2CCc2ccc4cccnc4c2-3)cc1,i,87.9,74.5,82.9,i,99.8,33.1,89.3
COc1ccc(-c2cc(C)no2)cc1S(=O)(=O)N1CCCCC1,i,i,i,i,i,i,nt,nt
CC(C)NC(=O)N[C@H]1C[C@@H]2O[C@H](CO)CC[C@@H]2O[C@@H]1CCc1ccc(-c2ccc(F)cc2)cc1,i,i,nt,nt,nt,nt,nt,nt
CCOc1cccc(/C=N/NC(=S)Nc2ccccc2[N+](=O)[O-])c1O,59.9,81.7,84.2,80.0,i,79.2,i,67.2
O=C(NC(=S)NCc1ccccc1)c1ccccc1F,i,i,i,i,i,i,nt,nt
O/N=C/c1cc(Br)ccc1OCc1ccc(F)cc1,i,i,i,i,i,i,nt,nt
COC(=O)[C@]12C[C@H](CC(=O)N3CCOCC3)C(=O)N(CCc3ccc(OC)c(OC)c3)C1=C[C@H](C1CCCC1)O[C@@H]2C,i,i,nt,nt,nt,nt,nt,nt
O=C(NCc1ccc(F)cc1)C(c1ccccc1)c1ccccc1,i,i,i,i,i,i,nt,nt
CCOC(=O)c1csc(NC(=O)C2CCCN(S(=O)(=O)c3ccc([N+](=O)[O-])cc3)C2)n1 (stereo not drawn),i,46,nt,nt,nt,nt,i,i
Cc1cc(C)cc(N(CC(=O)NCc2ccco2)C(=O)CCC(=O)Nc2nccs2)c1,i,i,i,i,i,i,nt,nt
CC(=O)c1cccc(NC(=O)c2cccc(S(=O)(=O)N3CCOCC3)c2)c1,i,i,i,i,i,i,nt,nt
COc1ccc(-c2noc(CCCC(=O)O)n2)cc1,77,83,i,i,i,i,81,80
